# Data published in PubChem BioAssay (NCATS).
# Several values for one entry are separate records, joined by “and”; a condition that tells them apart may be missing. Equal entries are not always repeated. Values without a mark were called inactive. Calls follow the shape of the dose curve; as a rule, active = well fitted activation curve with a large enough effect; inconclusive = small, poorly fitted or top-dose-only effect; inactive = no such curve, though single readings can be large or run the other way.
# Molecular target: Cytochrome P450 3A4 (Homo sapiens) (UniProt P08684)
# Assay: qHTS Assay for Activators of Cytochrome P450 3A4 (AID 885); also: nearly all actives have a fitted effect of over 65% in size
# Details: recombinant CYP3A4, Luciferin-PPXE luminescence, 60 min; series mostly up to 57.1 µM; activity change, positive = activation: at the top concentration
# Outline: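 Human CYP3A4 (20 nM) with Luciferin-PPXE at 25 uM (its KM) in 200 mM KPO4; 10 min compound preincubation, then NADPH regeneration and 60 min reaction at RT. Luciferin read by luminescence; normalized to 57 uM ketoconazole full inhibition.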
# Cytochrome P450 3A4 (Homo sapiens), sequence (P08684 whole entry, looked up): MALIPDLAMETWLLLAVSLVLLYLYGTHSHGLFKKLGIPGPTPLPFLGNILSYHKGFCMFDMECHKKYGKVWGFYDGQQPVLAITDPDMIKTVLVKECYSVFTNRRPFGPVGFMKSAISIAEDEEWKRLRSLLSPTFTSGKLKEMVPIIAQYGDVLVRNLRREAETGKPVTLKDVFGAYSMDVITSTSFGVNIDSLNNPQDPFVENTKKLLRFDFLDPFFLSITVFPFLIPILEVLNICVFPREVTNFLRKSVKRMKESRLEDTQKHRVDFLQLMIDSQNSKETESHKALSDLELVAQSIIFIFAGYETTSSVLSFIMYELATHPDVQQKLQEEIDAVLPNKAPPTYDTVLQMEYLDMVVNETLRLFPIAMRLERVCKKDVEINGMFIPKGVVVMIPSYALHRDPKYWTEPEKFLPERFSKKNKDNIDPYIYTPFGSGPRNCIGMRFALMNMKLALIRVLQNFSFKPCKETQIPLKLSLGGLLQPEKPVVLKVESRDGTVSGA
row,SMILES,"activity change, positive = activation"
1,CO[C@@H]1/C=C\CC(=O)N[C@@H](C)C(=O)OC[C@@H](OC)[C@H](C)CCCC(=O)OC[C@H]1C,-57.1% [at 11.4 µM]
2,CCCC[C@@H]1CN2[C@H](c3ccc(Br)cc3)[C@@H](C)CC[C@H]2C(=O)O1,-59.6% [at 11.4 µM]
3,CC(C)[C@@H](OCc1ccccc1)[C@H](C)/C=N\O[C@@H](C)c1cn([C@H](CO)Cc2ccccc2)nn1,-36% [at 11.4 µM] and -44.1% [at 11.4 µM]
4,CC(=O)OC[C@@H]1O[C@H](C/C=N\OCC[C@H]2C=C[C@H](OC(C)=O)[C@@H](COC(C)=O)O2)C=C[C@@H]1OC(C)=O,-31% [at 11.4 µM]
5,Cn1c(=O)cc(N)n(Cc2ccccc2)c1=O,-51.2%
6,COC(=O)[C@@H]1C[C@@H]2CC[C@@H](O)C[C@@H]2N1Cc1ccc(C(F)(F)F)cc1,-53%
7,COC(=O)[C@@H]1C[C@@]2(O)[C@@H](O)[C@@H](O)[C@@H](O)C[C@H]2N1Cc1cc(F)ccc1F,-30.5%
8,COC(=O)C/C=C\[C@@H](C)[C@@H](/C=N\O[C@@H](C)CN1CCCc2nc(C)c(C)cc21)OC,-59.1% [at 11.4 µM]
9,Cn1c(N)c(C(=O)COC(=O)c2cc(C3CC3)nc3ccccc23)c(=O)n(C)c1=O,-48.2%
10,C/C(CCN1CCCc2nc(C)c(C)cc21)=N\OC[C@@H](C)[C@H](OCc1ccccc1)C(C)C,-46.3% [at 11.4 µM]
11,COc1cccc([C@H](O)Cn2cc(-c3cccc(CON=C(C)C)c3)nn2)c1,-43.8% [at 11.4 µM]
12,COC(=O)[C@@H]1C[C@@]2(O)[C@H](O)[C@H](O)[C@H](O)C[C@H]2N1Cc1ccc(N2CCN(C)CC2)cc1,-46%
13,COC(=O)c1cccc(C23CC4(C2)[C@H](CN(Cc2ccc(-c5ccccc5)cc2)[C@@H]4c2ccccc2)C3c2ccc(C(F)(F)F)cc2)c1 (stereo partly specified),-49.9%
14,C#CCCCO/N=C1/C[C@@H](O)[C@@H](O)[C@@H]2[C@@H]3C(=O)N(CCC(=O)OCC)C(=O)[C@H]3CC[C@H]12,-51% [at 11.4 µM]
15,Clc1ccc(C2[C@H]3CN(Cc4ccc(-c5ccccc5)cc4)[C@H](c4ccccc4)C34CC2(c2ccccc2)C4)cn1 (stereo partly specified),-41.8%
16,COC(=O)c1cccc(C23CC4(C2)[C@H](CN(CC2CCCCC2)[C@@H]4c2ccccc2)C3c2ccc(C(F)(F)F)cc2)c1 (stereo partly specified),-57.7%
17,CC(C)CO/N=C1/C[C@@H](O)[C@@H](O)[C@@H]2[C@@H]3C(=O)N(Cc4ccccc4)C(=O)[C@H]3CC[C@H]12,-30.2% [at 11.4 µM]
18,CC(=O)OC[C@@H]1O[C@@H](O/N=C2/C[C@@H](O)[C@@H](O)[C@@H]3[C@@H]4C(=O)N(Cc5ccc6c(c5)OCO6)C(=O)[C@H]4CC[C@@H]23)[C@H](OC(C)=O)[C@H](OC(C)=O)[C@@H]1OC(C)=O,-36.6% [at 11.4 µM]
19,COC(=O)c1ccc(C23CC4(C2)[C@H](CN(CC2CCCCC2)[C@@H]4c2ccccc2)C3c2ccc(C(F)(F)F)cc2)cc1 (stereo partly specified),-54.9%
20,Cc1ccc(S(=O)(=O)N[C@H]2COC(=O)[C@H](C)COC(=O)[C@H](C)NC(=O)C/C=C\[C@H]2C)cc1,-41.3% [at 11.4 µM]
21,COC(=O)[C@@H]1CC[C@H](C)[C@@H](c2ccc(C)cc2)N1C(=O)c1ccc(/C=N\O[C@@H](C)CN2CCCc3nc(C)c(C)cc32)cc1,-48.9% [at 11.4 µM]
22,COC(=O)[C@@H]1C[C@@]2(O)[C@@H](O)[C@@H](O)[C@@H](O)C[C@H]2N1CC1CCCCC1,-36.1%
23,COc1ccc(O[C@H]2C=C[C@@H](c3ccccc3)O[C@@H]2CON=C(C)C)cc1,-40.2% [at 11.4 µM]
24,CO[C@@H]1COC(=O)C/C=C\[C@@H](C)COC(=O)[C@H](COCc2ccccc2)NC(=O)C/C=C\[C@H]1C,-56.3% [at 11.4 µM]
25,COC(=O)[C@@H]1CC[C@H](C)[C@@H](c2ccc(C)cc2)N1C(=O)c1ccc(/C=N\O[C@@H](C)c2cn([C@H]3COC[C@H]3O)nn2)cc1,-43.4% [at 11.4 µM]
26,Cn1c(N)c(C(=O)COC(=O)c2cc(C3CC3)nc3ccccc23)c(=O)n(Cc2ccccc2)c1=O,-53%
